According to ChEMBL document CHEMBL2218924, “A broad activity screen in support of a chemogenomic map for kinase signalling research and drug discovery” (Biochem J, 2013):

The molecules below were run against Tyrosine-protein kinase JAK2 (Homo sapiens) (UniProt O60674). Conditions: at 10 µM.
Sequence of Tyrosine-protein kinase JAK2 (Homo sapiens) (O60674 whole entry): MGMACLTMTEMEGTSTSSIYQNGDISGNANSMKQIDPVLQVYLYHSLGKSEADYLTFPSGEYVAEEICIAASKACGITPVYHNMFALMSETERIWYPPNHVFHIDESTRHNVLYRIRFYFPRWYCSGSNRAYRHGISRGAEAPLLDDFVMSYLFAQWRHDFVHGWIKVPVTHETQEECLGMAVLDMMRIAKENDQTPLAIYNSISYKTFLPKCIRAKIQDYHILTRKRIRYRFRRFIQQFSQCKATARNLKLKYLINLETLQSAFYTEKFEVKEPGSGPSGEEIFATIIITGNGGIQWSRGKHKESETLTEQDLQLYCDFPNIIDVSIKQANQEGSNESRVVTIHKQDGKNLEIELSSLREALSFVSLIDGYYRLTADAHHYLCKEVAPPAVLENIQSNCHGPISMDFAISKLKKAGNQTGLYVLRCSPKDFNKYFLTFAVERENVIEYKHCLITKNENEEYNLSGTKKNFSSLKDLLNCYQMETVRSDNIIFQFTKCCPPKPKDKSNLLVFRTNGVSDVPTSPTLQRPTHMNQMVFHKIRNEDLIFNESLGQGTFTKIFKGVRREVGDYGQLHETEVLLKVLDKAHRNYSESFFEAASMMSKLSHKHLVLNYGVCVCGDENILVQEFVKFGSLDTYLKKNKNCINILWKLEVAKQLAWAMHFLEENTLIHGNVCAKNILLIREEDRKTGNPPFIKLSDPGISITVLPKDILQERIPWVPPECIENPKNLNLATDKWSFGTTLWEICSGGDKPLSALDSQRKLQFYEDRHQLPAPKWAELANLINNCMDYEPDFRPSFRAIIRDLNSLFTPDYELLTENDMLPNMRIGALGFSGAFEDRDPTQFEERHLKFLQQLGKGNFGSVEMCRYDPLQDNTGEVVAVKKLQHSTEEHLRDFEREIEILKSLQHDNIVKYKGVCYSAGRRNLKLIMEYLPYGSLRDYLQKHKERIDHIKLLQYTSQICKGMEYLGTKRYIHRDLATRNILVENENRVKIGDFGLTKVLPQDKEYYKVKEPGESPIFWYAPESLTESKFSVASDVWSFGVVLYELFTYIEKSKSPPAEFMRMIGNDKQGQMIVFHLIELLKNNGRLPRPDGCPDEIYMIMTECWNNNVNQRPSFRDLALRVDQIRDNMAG

SMILES	residual activity [%]
N/C(=N\[N+](=O)[O-])N/N=C\c1ccc(-c2cccc([N+](=O)[O-])c2)o1	85
COc1cc2ncnc(Nc3ccc(OCc4ccccc4)cc3)c2cc1OC	90
O=c1[nH]c2ccccc2n1C1CCN(Cc2ccc(-c3nc4cc5[nH]cnc5cc4nc3-c3ccccc3)cc2)CC1	107
CC(C)[C@H](CO)Nc1nc(Nc2cccc(Cl)c2)c2ncn(C(C)C)c2n1	73
CCn1cnc2c(Nc3cccc(Cl)c3)nc(N[C@@H]3CCCC[C@@H]3N)nc21	78
COc1cc(OC)c(/C=C2\C(=O)Nc3ccccc32)c(OC)c1	94
O=C1Nc2ccc3ncsc3c2/C1=C/c1c[nH]cn1	18
O=[N+]([O-])/C=C/c1ccc2c(c1)OCO2	118
COc1ccc2c(c1)/C(=C/c1cnc[nH]1)C(=O)N2	29
COc1ccc2c(c[n+](C)c3c4cc5c(cc4ccc23)OCO5)c1OC	121
CCc1nc(-c2ccc(OC)cc2)[nH]c1-c1ccncc1	105
COC(=O)[C@@]1(O)C[C@H]2O[C@]1(C)n1c3ccccc3c3c4c(c5c6ccccc6n2c5c31)C(=O)NC4	-1
CC(C)(C)c1cc(C=C(C#N)C#N)cc(Br)c1O	113
O=C1NC(=O)c2c1c1c3ccccc3n3c1c1c2c2ccccc2n1C1CCC3O1	82
C[S+]([O-])c1ccc(-c2nc(-c3ccc(F)cc3)c(-c3ccncc3)[nH]2)cc1 (stereo unspecified)	119

Each molecule was assayed against T1, Tyrosine-protein kinase JAK3 (Homo sapiens) (UniProt P52333). Conditions: at 1 µM.
T1 sequence (whole entry): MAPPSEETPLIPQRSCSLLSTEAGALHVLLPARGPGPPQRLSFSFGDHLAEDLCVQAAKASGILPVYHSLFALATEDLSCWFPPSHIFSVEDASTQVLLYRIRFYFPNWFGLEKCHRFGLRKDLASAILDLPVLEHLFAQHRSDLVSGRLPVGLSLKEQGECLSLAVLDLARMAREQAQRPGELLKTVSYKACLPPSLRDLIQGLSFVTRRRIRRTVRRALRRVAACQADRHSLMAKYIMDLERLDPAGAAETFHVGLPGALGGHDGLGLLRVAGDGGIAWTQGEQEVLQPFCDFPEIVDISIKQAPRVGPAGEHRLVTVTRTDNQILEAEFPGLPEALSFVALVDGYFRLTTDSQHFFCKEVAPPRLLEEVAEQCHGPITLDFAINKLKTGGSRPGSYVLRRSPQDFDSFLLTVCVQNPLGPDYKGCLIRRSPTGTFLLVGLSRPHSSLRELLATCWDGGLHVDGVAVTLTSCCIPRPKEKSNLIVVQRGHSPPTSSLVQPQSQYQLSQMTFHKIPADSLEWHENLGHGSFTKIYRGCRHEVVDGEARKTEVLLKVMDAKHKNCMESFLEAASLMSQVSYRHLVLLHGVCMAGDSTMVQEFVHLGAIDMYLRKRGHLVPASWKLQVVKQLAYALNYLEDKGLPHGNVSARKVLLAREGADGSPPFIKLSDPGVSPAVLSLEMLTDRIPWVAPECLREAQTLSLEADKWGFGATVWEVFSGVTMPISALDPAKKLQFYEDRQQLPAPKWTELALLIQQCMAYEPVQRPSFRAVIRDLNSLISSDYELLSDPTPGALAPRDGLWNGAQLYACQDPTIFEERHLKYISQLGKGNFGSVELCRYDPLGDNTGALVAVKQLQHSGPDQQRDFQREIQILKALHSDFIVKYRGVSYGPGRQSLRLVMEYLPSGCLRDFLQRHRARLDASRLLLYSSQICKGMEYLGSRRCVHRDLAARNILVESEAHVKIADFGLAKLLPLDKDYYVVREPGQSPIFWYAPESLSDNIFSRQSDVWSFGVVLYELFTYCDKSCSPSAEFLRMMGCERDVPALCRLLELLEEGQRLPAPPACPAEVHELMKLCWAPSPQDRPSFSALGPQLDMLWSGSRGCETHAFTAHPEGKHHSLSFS

SMILES	residual activity [%]
COc1cc2ncnc(Nc3ccc(OCc4ccccc4)cc3)c2cc1OC	101
O=c1[nH]c2ccccc2n1C1CCN(Cc2ccc(-c3nc4cc5[nH]cnc5cc4nc3-c3ccccc3)cc2)CC1	110
O=C1c2ccccc2-c2nc3nnnn3nc21	103
CCn1cnc2c(Nc3cccc(Cl)c3)nc(N[C@@H]3CCCC[C@@H]3N)nc21	112
COc1cc(OC)c(/C=C2\C(=O)Nc3ccccc32)c(OC)c1	105
O=C1Nc2ccc3ncsc3c2/C1=C/c1c[nH]cn1	16
O=[N+]([O-])/C=C/c1ccc2c(c1)OCO2	114
COc1ccc2c(c1)/C(=C/c1cnc[nH]1)C(=O)N2	48
COc1ccc2c(c[n+](C)c3c4cc5c(cc4ccc23)OCO5)c1OC	91
CCc1nc(-c2ccc(OC)cc2)[nH]c1-c1ccncc1	113
COC(=O)[C@@]1(O)C[C@H]2O[C@]1(C)n1c3ccccc3c3c4c(c5c6ccccc6n2c5c31)C(=O)NC4	0
CC(C)(C)c1cc(C=C(C#N)C#N)cc(Br)c1O	105
O=C1NC(=O)c2c1c1c3ccccc3n3c1c1c2c2ccccc2n1C1CCC3O1	8
C[S+]([O-])c1ccc(-c2nc(-c3ccc(F)cc3)c(-c3ccncc3)[nH]2)cc1 (stereo unspecified)	107

What follows are molecules tested against T1, Tyrosine-protein kinase JAK3 (Homo sapiens). Conditions: at 10 µM.

SMILES	residual activity [%]
COc1cc2ncnc(Nc3ccc(OCc4ccccc4)cc3)c2cc1OC	100
O=c1[nH]c2ccccc2n1C1CCN(Cc2ccc(-c3nc4cc5[nH]cnc5cc4nc3-c3ccccc3)cc2)CC1	126
CCn1cnc2c(Nc3cccc(Cl)c3)nc(N[C@@H]3CCCC[C@@H]3N)nc21	119
COc1cc(OC)c(/C=C2\C(=O)Nc3ccccc32)c(OC)c1	100
O=C1Nc2ccc3ncsc3c2/C1=C/c1c[nH]cn1	3
O=[N+]([O-])/C=C/c1ccc2c(c1)OCO2	108
COc1ccc2c(c1)/C(=C/c1cnc[nH]1)C(=O)N2	10
COc1ccc2c(c[n+](C)c3c4cc5c(cc4ccc23)OCO5)c1OC	67
CCc1nc(-c2ccc(OC)cc2)[nH]c1-c1ccncc1	103
COC(=O)[C@@]1(O)C[C@H]2O[C@]1(C)n1c3ccccc3c3c4c(c5c6ccccc6n2c5c31)C(=O)NC4	0
O=C1NC(=O)c2c1c1c3ccccc3n3c1c1c2c2ccccc2n1C1CCC3O1	9
C[S+]([O-])c1ccc(-c2nc(-c3ccc(F)cc3)c(-c3ccncc3)[nH]2)cc1 (stereo unspecified)	112
